Measured values from PubChem BioAssay AID686979 (National Center for Advancing Translational Sciences (NCATS), 2013).
Among all 420,000 compounds or so, about 50,000 (12%) were called active. Where a call stands in place of a potency, no number is given. Inconclusive results (about 26%) are left out. Calls come from the whole dose curve; as a rule, active = well fitted inhibition curve with a large enough effect; inconclusive = small, poorly fitted or top-dose-only effect; inactive = flat fitted curve, though single readings scatter. This excerpt belongs to a sample that is enriched for actives.

Assay: qHTS for Inhibitors of human tyrosyl-DNA phosphodiesterase 1 (TDP1): qHTS in cells in presence of CPT; note: nearly all actives have a fitted effect of over 55% in size
Conditions: chicken DT40 Tdp1-/-;hTDP1 cells + 20 nM CPT, ATP luminescence, 48 h; series mostly up to 46.2 µM
In short: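 Chicken DT40 Tdp1-/- cells stably complemented with human TDP1 were seeded at 400 cells/well in medium containing 20 nM camptothecin, exposed to pin-transferred compounds, and grown at 37 °C for at least 48 hr. Viability was read as ATP luminescence.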
Potency is the fitted concentration of half-maximal effect.

SMILES	Potency
O=[N+]([O-])c1cccc(S(=O)(=O)NCc2ccccn2)c1	inactive
O=[N+]([O-])c1ccc(NC(=S)N2CCN(c3ccccn3)CC2)cc1	16.4 µM (active)
Cc1cc(NC(=O)Nc2c[nH]c(=O)[nH]c2=O)ccc1Br	inactive
Cc1cc2nc(-c3ccc(NC(=O)c4cc5ccccc5o4)cc3)oc2cc1C	inactive
Cc1sc2ncn(CC(=O)NCCCC(=O)NCc3ccc(F)cc3)c(=O)c2c1C	inactive
Cc1nc(SCC(=O)NC2CCCC2)[nH]c(=O)c1C	inactive
CCC(Oc1ccccc1)C(=O)OCC(=O)Nc1c(C)nn(-c2ccccc2)c1C (centres undefined)	inactive
O=C1NC(c2cccc(Cl)c2)Nc2ccccc21 (centres undefined)	13 µM (active)
COc1ccc(CN(C)C(=O)Cc2ccsc2)c(OC)c1OC	inactive
CCOCCn1c(C(C)C)nc2ccccc21	inactive
COc1ccc2cc(C(=O)O)n(CC(=O)c3ccccc3)c2c1	inactive
CCCCSCCCNC(=O)C1CCC(CNS(=O)(=O)c2ccc(NC(C)=O)cc2)CC1 (centres undefined)	inactive
Cc1ccc(NC(=O)Nc2sc3nc4n(c(=O)c3c2C)CCC(C)CC4)c(Cl)c1 (centres undefined)	11.6 µM (active)
C=CCN1C(=NC(=O)COc2ccccc2)SC2CS(=O)(=O)CC21 (centres undefined)	inactive
CCCOc1ccc(C2NC(=O)NC(c3ccccc3)=C2C(C)=O)cc1OCC (centres undefined)	23.1 µM (active)
CCOc1c(Nc2cccc(Cl)c2)c(=O)c1=O	inactive
CC(=O)c1cccc(NC(=O)C2CCCN(S(=O)(=O)c3cccc4nonc34)C2)c1 (centres undefined)	inactive
CCOC(=O)[C@H]1[C@H]2COc3ccc(OC)cc3[C@@H]2N2C(=O)c3ccc(F)cc3NC(=O)[C@@]12C	inactive
O=C(Nc1cc(S(=O)(=O)N2CCOCC2)ccc1OCC(F)(F)F)c1ccc(N2CCCC2=O)cc1	inactive
O=C(Nc1ccc(Cl)cc1)C1Cc2c(-c3ccc4c(c3)OCO4)ccnc2O1 (centres undefined)	23.1 µM (active)
FC(F)(F)c1nnc2ccc(N3CCN(c4ccccc4)CC3)nn12	inactive
COCc1cc(=O)n2[nH]c(C)c(-c3ccccc3)c2n1	inactive
Cc1cc(C)cc(NC(=O)CSc2nc3nccnc3c(=O)n2CCc2c[nH]c3ccccc23)c1	14.6 µM (active)
CCCCC12CN3CC(C)(CN(C1)C3c1ccc(O)c(OC)c1)C2=O (centres undefined)	inactive
COc1ccc(S(=O)(=O)N2CCN(C(=O)N(C)C)C2C)cc1 (centres undefined)	inactive

SMILES	Potency
COc1ccc(/C=C(/CC(=O)Nc2ccc(C)cc2)c2nc3ccccc3s2)cc1	inactive
O=C(CSCc1ccccc1)N1CCc2ccccc21	inactive
CC1CCCC(C)N1C(=O)CSc1nnnn1C1CCCC1 (centres undefined)	inactive
COc1cc(CC(=O)Nc2nc(-c3ccc(F)c(F)c3)cs2)cc(OC)c1OC	7.31 µM (active)
O=c1[nH]nc(SCCS(=O)(=O)c2ccc(F)cc2)n1-c1ccccc1C(F)(F)F	23.1 µM (active)
CCCNC(=O)C[C@@H]1CC[C@@H]2[C@H](COC[C@H](O)CN2C(=O)c2cc(Cl)cc(Cl)c2)O1	inactive
Cc1ccccc1NC(=O)Cc1nc(COC(=O)CNC(=O)c2ccc(Cl)cc2Cl)cs1	inactive
CCOc1ccc(-n2c(O)c(/C=N/Nc3nnc(C)c(=O)[nH]3)c3ccccc3c2=O)cc1	0.651 µM (active)
CCOC(=O)N1CCN(C(=O)CN(c2ccc(C)c(C)c2)S(=O)(=O)c2ccccc2)CC1	inactive
C=CCc1cc(S(=O)(=O)c2ccc(O)c(CC=C)c2)ccc1O	inactive
Cc1cc(N2CCN(C)CC2)nc2ccc(NC(=S)N3CCOCC3)cc12	inactive
CCOc1ccccc1C(=O)NC1(C(F)(F)F)C(=O)Nc2c1c(=O)[nH]c(=O)n2-c1ccc(F)cc1 (centres undefined)	inactive
O=S(=O)(/C=C/c1ccccc1)N1CCNCC1	inactive
O=C(c1nnc(-c2ccc(Cl)cc2)o1)C1CCCC1	inactive
CCN(C(=O)COc1ccc(C(=O)c2ccccc2)cc1)c1ccccc1	18.4 µM (active)
CC1(C(=O)Nc2ccccc2Br)CCN1C(=O)CC1CC1 (centres undefined)	inactive
Cc1cc(-c2ccc(S(=O)(=O)N3CCN(c4cccc(C(F)(F)F)c4)CC3)s2)on1	inactive
COc1ccc([N+](=O)[O-])cc1NC(=O)CC1SC(=Nc2cccc(C)c2C)N(/N=C(\C)c2ccc(C)cc2)C1=O (centres undefined)	inactive
CCn1c(Cc2ccccc2)nnc1SCc1nc2ccccc2c(=O)[nH]1	inactive
CCN1C(=NCC(C)C)N[C@@H](CCc2ccccc2)[C@H](C(=O)NCC(C)C)[C@H]1C	13 µM (active)
COc1ccc(NS(=O)(=O)c2ccc(Oc3c(C#N)cccc3C#N)cc2)cc1	10.3 µM (active)
Cc1cccn2c(=O)c(C(=O)NC(C)c3ccccc3)cnc12 (centres undefined)	inactive
CCOc1ccc(NC(=O)c2ccc(CSc3nnnn3C)cc2)cc1	inactive
COC(=O)c1cc(NC(=O)c2ccco2)ccc1N1CCOCC1	inactive
O=C(NC1CCCCC1)C1CCC(CNS(=O)(=O)c2ccccc2)CC1 (centres undefined)	inactive

SMILES	Potency
CCOC(=O)CSc1nc2ccc(C)cc2[nH]1	inactive
O=C(CCc1nc(CN2CCN(S(=O)(=O)c3ccc(F)cc3)CC2)no1)N1CCCCC1	inactive
O=C(O)CC(c1ccccc1F)N1Cc2ccccc2C1=O (centres undefined)	inactive
O=C(CC[C@H]1O[C@@H](n2ccc(=O)[nH]c2=O)[C@H](O)[C@@H]1O)N[C@H](Cc1ccccc1)C(=O)NCCCN1CCCC1=O	inactive
O=C(CN(C(=O)c1csnn1)c1cccc(Cl)c1)NC1CCCC1	inactive
Cc1ccc(NC(=O)c2nc(S(=O)(=O)Cc3cccc(C)c3)ncc2Cl)cc1	0.651 µM (active)
Cc1cc(=O)oc2c3c(cc(OCC(=O)N[C@H](C(=O)O)c4ccccc4)c12)OC(C)(C)CC3	inactive
CCOc1cc2ccccc2cc1C(=O)Nc1ccccn1	inactive
CC(C)S(=O)(=O)c1oc(-c2ccc(F)cc2)nc1S(=O)(=O)c1ccc(F)cc1	0.291 µM (active)
O=C(CSc1nc2nccnc2c(=O)n1CCc1c[nH]c2ccccc12)Nc1ccccc1F	10.3 µM (active)
CCOC(=O)c1cc2cc3ccccc3cc2oc1=O	inactive
CC1CCC2(CC1)NC(=O)N(CC(=O)c1ccc3c(c1)OCO3)C2=O (centres undefined)	inactive
Cc1ccc(C(=O)Cc2nnc(C)s2)cc1	inactive
COc1ccccc1CCC(=O)NNC(=O)c1ccncc1	inactive
CCOC(=O)Cc1ccc(NC(=O)Nc2c[nH]c(=O)[nH]c2=O)cc1	inactive
COc1ccc(NC(=O)CC2SC(N3CCCCC3)=NC2=O)cc1OC (centres undefined)	inactive
O=C(NNC(=O)c1ccc2ccccc2c1)c1ccc(Cl)cc1	inactive
FC(F)Oc1ccccc1C1CC(c2ccc(Br)s2)Nc2ncnn21 (centres undefined)	11.6 µM (active)
COc1ccc(C(=O)n2nc(C)c(Br)c2C)cc1OC	inactive
CC(C)(C)S(=O)(=O)N1Cc2cc(CO)cc(CCO)c2[C@H]1CCO	inactive
CN(C)Cc1c(C(=O)N/N=C/c2ccccc2OCc2ccc(F)cc2)nnn1-c1nonc1N	inactive
O=C1N(c2ccccc2)C(=Nc2ccccc2)SC12CC2	inactive
Cc1cn(C2OC[C@@H](O)[C@@H]2CO)c(=O)[nH]c1=O (some centres undefined)	inactive
COC(=O)c1ccc(S(=O)(=O)N2CCC(c3nc4ccccc4o3)CC2)cc1	inactive
CCc1ccc2[nH]c(=O)c(Cc3ccccc3)c(O)c2c1	inactive

SMILES	Potency
CCc1nccn1S(=O)(=O)c1cccc([N+](=O)[O-])c1	inactive
CCOc1ccc(OCC)c(NC(=O)c2cc(C)nc3c2c(C)nn3-c2cccc(Cl)c2C)c1	inactive
Cc1cccc(N(CC(=O)N2CCCC2)S(C)(=O)=O)c1C	inactive
N#Cc1ccc(-c2cccs2)nc1SCc1ccc(Br)cc1	inactive
O=C(O)C1=NN(c2c(F)c(F)cc(F)c2F)C(=O)CC1	inactive
CCn1c(NCCc2ccc(OC)c(OC)c2)nc2c1c(=O)n(C)c(=O)n2C	9.2 µM (active)
CC(=O)Nc1ccc(C(=O)CSc2nnc(Cc3ccccc3)o2)cc1	inactive
C[C@]12CCC(=O)C=C1C=CC1C2CC[C@@]2(C)C1CC[C@@]21CCC(=O)O1 (some centres undefined)	20.6 µM (active)
CCOc1ccc(S(=O)(=O)N(CC(=O)NCCSCc2ccc(C)cc2)c2ccccc2)cc1	inactive
Cc1cccc(N2C(=O)c3ccc(C(=O)Nc4cccc(C(=O)O)c4)cc3C2=O)c1	inactive
COCCCNC(=O)c1c(NC(=O)c2cc(=O)c3cc(C)c(C)cc3o2)sc2c1CCCC2	inactive
NS(=O)(=O)c1ccc(NC(=O)C(=O)Nc2ccc3nc4n(c(=O)c3c2)CCCCC4)cc1	inactive
COc1ccc(C(=O)Nc2ccc(N3CCC(C)CC3)cc2)cc1Br	inactive
Oc1ccc(-c2[nH]ncc2-c2nc3ccccc3s2)c(O)c1	inactive
O=C(NCCCN1CCCC1=O)C(=O)NCC1OCCN1S(=O)(=O)c1ccc(Br)cc1 (centres undefined)	18.4 µM (active)
COc1cc(-c2cccnc2)cc2c1OCCN(C(=O)Cc1csc(C)n1)C2	inactive
CCCOC(=O)c1c(NC(=O)c2cc3nc(-c4ccc(OC)cc4)cc(C(F)(F)F)n3n2)sc2c1CCCC2	inactive
Cc1ccc2nc3c(cc(C(=O)NC4CCCCC4)c(=N)n3C(C)C)c(=O)n2c1	inactive
O=C(NCc1ccc2c(c1)OCO2)c1c(-c2ccsc2)sc2ccccc12	14.6 µM (active)
CCN1CCN(CC(=O)c2cc(OC)c(OC)c(OC)c2)CC1	inactive
O=C(c1ccc[nH]c1=S)N1CCN(S(=O)(=O)c2ccc(Br)cc2Cl)CC1	inactive
O=C(CNS(=O)(=O)c1ccc2c(c1)OCCCO2)N1CCN(c2ccc(F)cc2)CC1	20.6 µM (active)
COc1ccc(-c2nnc(SCC(=O)c3ccco3)n2-c2ccccc2)cc1	inactive
COc1cccc(Nc2ncc3ncc(=O)n(C4CC4)c3n2)c1	14.6 µM (active)
